Test results taken from the supplement of paper PMC10849652.
Targets with a hit are over-represented here; the source holds about 7,900 in all. About 0.6% of all pairs of compound and target were hits. Values without a mark were called inactive.

Experiments:
Test in all cases: log2 fold change, soluble protein after heating vs DMSO (PISA); higher = thermal stabilisation; K562 cells, 10 uM, 30 min; active = over 0.2 and 3.5 SD of the protein, either way, in both replicates (recomputed)
[1] = compound: CS(=O)(=O)c1ccc(-c2cnc(N)c(C(=O)Nc3ccccc3)n2)cc1
Procedure, shortened: (§1)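 K562 cells (2×10^6 cells/mL) were treated with 10 μM compound for 30 min, and aliquots were heated for 3 min over 48°C-58°C. Pooled aliquots were extracted in PBS with 0.5% NP-40 at 4°C, and the supernatant after 21,000xg for 90 min was measured by TMTpro 16plex LC-MS/MS with channel sums equalised. Reported thermal stability, relative to control samples and from duplicates, is a log2 fold change.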

crizotinib = compound: C[C@@H](Oc1cc(-c2cnn(C3CCNCC3)c2)cnc1N)c1c(Cl)ccc(F)c1Cl [crizotinib]
Procedure, shortened: as §1

[2] = compound: C[C@@H]1COCCN1C2=NC(=NC(=C2)C3(CC3)S(=O)(=O)C)C4=C5C=CNC5=CC=C4
Procedure, shortened: as §1

[3] = compound: C[C@H](C1=CC=C(C=C1)C(=O)NC2=C3C=CNC3=NC=C2)N
Procedure, shortened: as §1

duvelisib = compound: C[C@H](Nc1ncnc2nc[nH]c12)c1cc2cccc(Cl)c2c(=O)n1-c1ccccc1 [duvelisib]
Procedure, shortened: as §1

gandotinib = compound: Cc1cc(Nc2cc(CN3CCOCC3)c3nc(C)c(Cc4ccc(Cl)cc4F)n3n2)n[nH]1 [gandotinib]
Procedure, shortened: as §1

tozasertib = compound: Cc1cc(Nc2cc(N3CCN(C)CC3)nc(Sc3ccc(NC(=O)C4CC4)cc3)n2)n[nH]1 [tozasertib]
Procedure, shortened: as §1

[4] = compound: Cc1cc(SCc2sc(-c3ccc(C(F)(F)F)cc3)nc2C)ccc1OCC(=O)O
Procedure, shortened: as §1

doramapimod = compound: Cc1ccc(-n2nc(C(C)(C)C)cc2NC(=O)Nc2ccc(OCCN3CCOCC3)c3ccccc23)cc1 [doramapimod]
Procedure, shortened: as §1

ispinesib = compound: Cc1ccc(C(=O)N(CCCN)[C@@H](c2nc3cc(Cl)ccc3c(=O)n2Cc2ccccc2)C(C)C)cc1 [ispinesib]
Procedure, shortened: as §1

bafetinib = compound: Cc1ccc(NC(=O)c2ccc(CN3CC[C@H](N(C)C)C3)c(C(F)(F)F)c2)cc1Nc1nccc(-c2cncnc2)n1 [bafetinib]
Procedure, shortened: as §1

[5] = compound: Cc1cccc(CC(=O)N2CCc3c2ccc(-c2cn(C)c4ncnc(N)c24)c3F)n1
Procedure, shortened: as §1

nilotinib = compound: Cc1cn(-c2cc(NC(=O)c3ccc(C)c(Nc4nccc(-c5cccnc5)n4)c3)cc(C(F)(F)F)c2)cn1 [nilotinib]
Procedure, shortened: as §1

[6] = compound: Cc1nc(Nc2n[nH]c3c2CN(C(=O)N[C@H](CN(C)C)c2ccccc2)C3(C)C)c2sccc2n1
Procedure, shortened: as §1

dasatinib = compound: Cc1nc(Nc2ncc(C(=O)Nc3c(C)cccc3Cl)s2)cc(N2CCN(CCO)CC2)n1 [dasatinib]
Procedure, shortened: as §1

[7] = compound: Cc1ncc(-c2ccnc(Nc3ccc(S(C)(=O)=O)cc3)n2)n1C(C)C
Procedure, shortened: as §1

[8] = compound: Cn1cc(-c2ccc3c(c2)CCN3C(=O)Cc2cccc(C(F)(F)F)c2)c2c(N)ncnc21
Procedure, shortened: as §1

[9] = compound: Cn1cc(-c2ccc3nnc(C(F)(F)c4ccc5ncccc5c4)n3n2)cn1
Procedure, shortened: as §1

tipifarnib = compound: Cn1cncc1[C@@](N)(c1ccc(Cl)cc1)c1ccc2c(c1)c(-c1cccc(Cl)c1)cc(=O)n2C [tipifarnib]
Procedure, shortened: as §1

mubritinib = compound: FC(F)(F)c1ccc(/C=C/c2nc(COc3ccc(CCCCn4ccnn4)cc3)co2)cc1 [mubritinib]
Procedure, shortened: as §1

UniProt Q5VT25, sequence (Q5VT25 whole entry, looked up): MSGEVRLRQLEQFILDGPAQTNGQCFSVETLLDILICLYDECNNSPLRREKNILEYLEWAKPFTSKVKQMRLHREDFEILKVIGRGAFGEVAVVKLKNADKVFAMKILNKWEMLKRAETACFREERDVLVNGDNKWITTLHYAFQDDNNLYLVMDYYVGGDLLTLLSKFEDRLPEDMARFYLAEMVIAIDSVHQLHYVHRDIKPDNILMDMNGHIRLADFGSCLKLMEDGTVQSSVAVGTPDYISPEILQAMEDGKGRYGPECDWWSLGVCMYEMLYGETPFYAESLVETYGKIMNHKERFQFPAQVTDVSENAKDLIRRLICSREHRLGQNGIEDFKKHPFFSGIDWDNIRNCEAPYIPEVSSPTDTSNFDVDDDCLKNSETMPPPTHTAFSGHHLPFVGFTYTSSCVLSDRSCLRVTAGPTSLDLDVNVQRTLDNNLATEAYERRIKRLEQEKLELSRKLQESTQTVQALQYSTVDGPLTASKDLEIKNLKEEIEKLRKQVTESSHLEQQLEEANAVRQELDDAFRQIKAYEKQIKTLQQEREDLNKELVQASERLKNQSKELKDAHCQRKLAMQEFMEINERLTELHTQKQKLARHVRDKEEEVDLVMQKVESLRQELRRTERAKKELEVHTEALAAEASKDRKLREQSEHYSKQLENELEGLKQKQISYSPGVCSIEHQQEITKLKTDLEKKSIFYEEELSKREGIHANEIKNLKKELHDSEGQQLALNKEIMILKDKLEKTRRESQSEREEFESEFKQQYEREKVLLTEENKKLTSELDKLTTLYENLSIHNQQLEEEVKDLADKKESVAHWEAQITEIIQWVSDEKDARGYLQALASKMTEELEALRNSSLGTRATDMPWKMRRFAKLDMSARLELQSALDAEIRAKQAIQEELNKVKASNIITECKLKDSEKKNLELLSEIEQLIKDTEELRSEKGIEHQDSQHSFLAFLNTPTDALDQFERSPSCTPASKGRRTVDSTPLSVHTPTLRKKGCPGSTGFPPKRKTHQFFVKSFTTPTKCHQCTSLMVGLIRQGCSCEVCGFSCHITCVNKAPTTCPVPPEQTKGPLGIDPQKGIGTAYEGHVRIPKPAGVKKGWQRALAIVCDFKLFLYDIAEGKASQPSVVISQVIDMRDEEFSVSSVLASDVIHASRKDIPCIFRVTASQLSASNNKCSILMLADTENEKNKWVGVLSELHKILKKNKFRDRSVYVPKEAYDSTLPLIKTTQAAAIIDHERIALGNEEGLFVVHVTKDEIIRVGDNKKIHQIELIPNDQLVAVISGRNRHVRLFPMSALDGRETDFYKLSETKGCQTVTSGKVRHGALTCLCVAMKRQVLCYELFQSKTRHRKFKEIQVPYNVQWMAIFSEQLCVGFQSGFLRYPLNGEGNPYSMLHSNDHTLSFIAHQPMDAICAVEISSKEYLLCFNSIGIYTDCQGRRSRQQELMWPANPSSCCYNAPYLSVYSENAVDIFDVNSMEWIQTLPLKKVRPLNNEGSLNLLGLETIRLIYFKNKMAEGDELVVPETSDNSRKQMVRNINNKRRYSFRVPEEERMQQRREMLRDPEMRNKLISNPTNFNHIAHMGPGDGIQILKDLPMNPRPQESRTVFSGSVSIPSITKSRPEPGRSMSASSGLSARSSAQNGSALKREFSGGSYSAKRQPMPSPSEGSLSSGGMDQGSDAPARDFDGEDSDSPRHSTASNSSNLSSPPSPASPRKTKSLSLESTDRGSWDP
UniProt P50750, sequence (P50750 whole entry, looked up): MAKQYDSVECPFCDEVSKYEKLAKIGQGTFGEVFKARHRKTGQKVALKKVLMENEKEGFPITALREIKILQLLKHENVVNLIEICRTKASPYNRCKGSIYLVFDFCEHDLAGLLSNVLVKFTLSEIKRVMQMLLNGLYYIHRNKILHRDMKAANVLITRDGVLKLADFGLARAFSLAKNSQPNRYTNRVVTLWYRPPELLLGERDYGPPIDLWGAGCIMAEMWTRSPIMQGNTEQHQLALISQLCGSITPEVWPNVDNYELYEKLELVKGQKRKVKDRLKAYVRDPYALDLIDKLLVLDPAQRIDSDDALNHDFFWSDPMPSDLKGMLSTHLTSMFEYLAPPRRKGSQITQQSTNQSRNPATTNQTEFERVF
UniProt Q00587, sequence (Q00587 whole entry, looked up): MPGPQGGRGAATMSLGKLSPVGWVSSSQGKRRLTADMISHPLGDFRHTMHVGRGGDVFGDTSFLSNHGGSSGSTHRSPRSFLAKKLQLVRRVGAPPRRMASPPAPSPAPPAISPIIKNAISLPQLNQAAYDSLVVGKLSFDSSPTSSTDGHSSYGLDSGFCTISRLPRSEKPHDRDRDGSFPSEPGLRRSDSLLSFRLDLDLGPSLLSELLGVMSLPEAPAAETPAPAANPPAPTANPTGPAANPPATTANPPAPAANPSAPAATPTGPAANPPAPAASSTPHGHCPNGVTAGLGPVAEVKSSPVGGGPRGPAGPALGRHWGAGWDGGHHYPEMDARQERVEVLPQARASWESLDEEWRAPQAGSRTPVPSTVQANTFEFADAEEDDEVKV
UniProt Q8IWY9, sequence (Q8IWY9 whole entry, looked up): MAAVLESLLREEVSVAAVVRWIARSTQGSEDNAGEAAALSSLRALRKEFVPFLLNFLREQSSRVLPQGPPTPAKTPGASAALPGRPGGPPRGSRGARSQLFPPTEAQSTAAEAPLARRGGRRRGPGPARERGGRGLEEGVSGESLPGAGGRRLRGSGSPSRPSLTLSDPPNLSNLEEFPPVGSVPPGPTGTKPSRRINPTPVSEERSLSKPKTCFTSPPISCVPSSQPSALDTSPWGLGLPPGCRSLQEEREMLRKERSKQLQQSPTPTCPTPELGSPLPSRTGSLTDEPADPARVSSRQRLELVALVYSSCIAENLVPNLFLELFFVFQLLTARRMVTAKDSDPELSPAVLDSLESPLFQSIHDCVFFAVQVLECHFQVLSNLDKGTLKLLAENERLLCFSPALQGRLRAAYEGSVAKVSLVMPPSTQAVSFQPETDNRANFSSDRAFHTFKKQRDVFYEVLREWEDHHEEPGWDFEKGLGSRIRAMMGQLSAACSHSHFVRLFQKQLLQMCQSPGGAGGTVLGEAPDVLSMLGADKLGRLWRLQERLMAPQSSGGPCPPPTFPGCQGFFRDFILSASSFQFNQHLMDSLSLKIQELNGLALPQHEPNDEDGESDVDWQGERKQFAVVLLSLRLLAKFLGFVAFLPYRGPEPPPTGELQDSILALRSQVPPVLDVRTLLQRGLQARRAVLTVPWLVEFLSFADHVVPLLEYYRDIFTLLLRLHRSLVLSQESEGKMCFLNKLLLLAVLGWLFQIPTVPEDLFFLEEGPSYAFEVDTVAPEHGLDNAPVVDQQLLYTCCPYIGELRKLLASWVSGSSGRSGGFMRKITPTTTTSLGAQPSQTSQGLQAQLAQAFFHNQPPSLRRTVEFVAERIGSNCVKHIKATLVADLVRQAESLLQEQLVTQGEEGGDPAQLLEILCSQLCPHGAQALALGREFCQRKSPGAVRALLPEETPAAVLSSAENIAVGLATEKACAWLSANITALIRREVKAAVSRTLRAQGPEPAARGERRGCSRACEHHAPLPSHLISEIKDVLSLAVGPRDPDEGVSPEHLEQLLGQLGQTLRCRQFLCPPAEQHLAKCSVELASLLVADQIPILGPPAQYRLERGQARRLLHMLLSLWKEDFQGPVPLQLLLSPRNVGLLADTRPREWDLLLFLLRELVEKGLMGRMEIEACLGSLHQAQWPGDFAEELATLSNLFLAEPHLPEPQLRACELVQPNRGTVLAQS
UniProt Q8N4Q1, sequence (Q8N4Q1 whole entry, looked up): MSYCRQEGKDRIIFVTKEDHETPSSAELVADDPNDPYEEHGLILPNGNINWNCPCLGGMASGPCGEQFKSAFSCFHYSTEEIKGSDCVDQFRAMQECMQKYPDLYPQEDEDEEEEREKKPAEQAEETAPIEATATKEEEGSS
UniProt P06493, sequence (P06493 whole entry, looked up): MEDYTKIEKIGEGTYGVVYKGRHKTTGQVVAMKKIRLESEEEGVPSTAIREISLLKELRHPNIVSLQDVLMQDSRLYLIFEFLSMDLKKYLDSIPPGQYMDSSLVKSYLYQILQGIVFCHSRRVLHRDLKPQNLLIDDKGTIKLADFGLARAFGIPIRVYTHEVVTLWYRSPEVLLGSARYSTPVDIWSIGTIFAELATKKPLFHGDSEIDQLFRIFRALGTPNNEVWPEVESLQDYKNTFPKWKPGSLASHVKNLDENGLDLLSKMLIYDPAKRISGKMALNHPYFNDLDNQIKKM
UniProt Q9P0B6, sequence (Q9P0B6 whole entry, looked up): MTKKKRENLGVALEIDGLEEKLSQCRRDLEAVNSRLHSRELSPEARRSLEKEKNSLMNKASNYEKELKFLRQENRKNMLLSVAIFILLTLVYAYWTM
UniProt P46109, sequence (P46109 whole entry, looked up): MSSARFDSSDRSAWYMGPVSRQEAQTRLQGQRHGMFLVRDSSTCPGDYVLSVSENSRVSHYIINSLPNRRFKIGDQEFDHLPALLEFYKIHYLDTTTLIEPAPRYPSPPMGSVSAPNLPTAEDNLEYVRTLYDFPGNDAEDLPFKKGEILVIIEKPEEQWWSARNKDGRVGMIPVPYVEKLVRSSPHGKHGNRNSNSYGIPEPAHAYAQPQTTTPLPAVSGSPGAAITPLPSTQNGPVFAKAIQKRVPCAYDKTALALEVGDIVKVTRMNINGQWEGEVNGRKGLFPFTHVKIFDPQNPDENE

| Target | log2 fold change [1] | log2 fold change (crizotinib) | log2 fold change [2] | log2 fold change [3] | log2 fold change (duvelisib) | log2 fold change (gandotinib) | log2 fold change (tozasertib) | log2 fold change [4] | log2 fold change (doramapimod) | log2 fold change (ispinesib) | log2 fold change (bafetinib) | log2 fold change [5] | log2 fold change (nilotinib) | log2 fold change [6] | log2 fold change (dasatinib) | log2 fold change [7] | log2 fold change [8] | log2 fold change [9] | log2 fold change (tipifarnib) | log2 fold change (mubritinib) |
| --- | --- | --- | --- | --- | --- | --- | --- | --- | --- | --- | --- | --- | --- | --- | --- | --- | --- | --- | --- | --- |
| CDC42EP1 (UniProt Q00587) | -0.006 | -0.566 (active) | 0.019 | -0.041 | -0.061 | -0.524 (active) | -0.192 | 0.073 | 0.076 | -0.327 | -0.115 | 0.092 | -0.072 | -0.59 (active) | -0.2 | -0.211 | 0.079 | 0.051 | 0.049 | 0.007 |
| CRKL (UniProt P46109) | 0.037 | -1.34 (active) | 0.008 | -0.045 | 0.075 | -0.027 | -0.357 | 0.012 | -0.024 | 0.046 | -1.41 (active) | 0.013 | -1.34 (active) | -0.054 | -2.17 (active) | 0.023 | 0.004 | 0.028 | 0.024 | 0.049 |
| CDK9 isoform 2 (UniProt P50750) | -0.017 | -0.103 | -0.075 | 0.189 | -0.076 | -0.054 | -0.031 | 0.03 | 0.066 | -0.013 | 0.039 | 0.108 | -0.045 | -0.059 | -0.011 | 0.22 | -0.091 | -0.013 | 0.068 | -0.067 |
| CCDC167 (UniProt Q9P0B6) | -0.08 | 0.025 | 0.071 | 0.135 | 0.263 | 0.181 | -0.121 | -0.214 | 0.034 | -0.344 (active) | -0.024 | -0.057 | -0.03 | -0.035 | 0.193 | 0.026 | -0.185 | -0.018 | 0.142 | -0.043 |
| CDC42BPA isoform 6 (UniProt Q5VT25) | 0.03 | -0.477 (active) | -0.016 | -0.596 (active) | 0.145 | -0.148 | -0.048 | 0.002 | 0.071 | -0.049 | 0.051 | 0.102 | 0.28 | -0.682 (active) | -0.254 | 0.135 | 0.036 | 0.008 | -0.185 | 0.037 |
| CDAN1 (UniProt Q8IWY9) | 0.058 | 0.024 | 0.175 | 0.066 | 0.025 | -0.054 | -0.098 | 0.008 | 0.034 | -0.02 | -0.012 | -0.014 | 0.064 | -0.195 | -0.582 (active) | -0.017 | -0.023 | 0.008 | 0.011 | 0.056 |
| CDK1 (UniProt P06493) | 0.005 | -0.128 | -0.005 | -0.019 | 0.021 | -0.171 | -0.057 | 0 | -0.031 | 0.033 | 0.002 | -0.022 | 0.022 | -0.196 | -0.092 | -0.199 | -0.067 | -0.023 | -0.019 | 0.083 |
| CHCHD4 isoform 2 (UniProt Q8N4Q1) | -0.041 | 0.017 | 0.156 | -0.272 | -0.217 | -0.079 | 0.182 | 0.022 | 0.069 | -0.074 | 0 | 0.764 (active) | -0.054 | -0.015 | -0.121 | -0.039 | -0.185 | -0.059 | -0.208 | 0 |
